According to PubChem BioAssay (NCATS):
Values without a mark were called inactive. Active and inactive are the calls of the source. Calls come from the whole dose curve; as a rule, active = well fitted activation curve with a large enough effect; inconclusive = small, poorly fitted or top-dose-only effect; inactive = flat fitted curve, though single readings scatter.

assay: Cellular Toxicity (caspase-3) SHSY5Y (AID 657); settings: SH-SY5Y caspase-3 activation; series mostly up to 91.7 µM; caspase-3 activation: at the top concentration
Source text: NIH Chemical Genomics Center [NCGC]
NIH Molecular Libraries Screening Centers Network [MLSCN]
National Institutes of Environmental Health Sciences [NIEHS]
National Toxicology Program [NTP]
We have developed a 1536-well cell-based assay for quantitative high throughput screening (qHTS) against a number of cell lines to determine in vitro caspase 3/7 activity of small molecules. This particular assay uses the SH-SY5Y cell line which is derived from human neuroblastoma.
NCGC Assay Protocol Summary:
The Caspase-Glo 3/7 assay (Promega) is a homogeneous method to measure caspase-3 and caspase-7 activities in cultured cells. The quantitation of caspase 3/7 activity is based on the cleavage of a peptide-aminoluciferin substrate. After caspase cleaves the substrate the free aminoluciferin is liberated and serves as the substrate of luciferase, which generates the light. The luminescent signal is proportional to the amount of caspase 3/7 activity present.
Using the Caspase-Glo 3/7 assay, the amount of caspase 3/7 activity was measured in the SH-SY5Y cell line with complete culture medium following compound treatment for 16 hours. The assay was performed in opaque white 1536-well plates. In the screen, staurosporine and doxorubicin were used as positive controls. Library compounds were measured for their ability to cause the activation of caspase 3/7 in the cell line, as reflected by an increase in luminescence signal, in a concentration-dependent manner. Data were normalized to the controls for basal activity (DMSO only) and 100% stimulation (10 uM staurosporine). AC50 values were determined from concentration-response data modeled with the standard Hill equation.
qHTS protocol for caspase 3/7 assay in SH-SY5Y cells
[Step] [Parameter] [Value] [Description]
1. Reagent; 5 uL; 1500 SH-SY5Y cells/well
2. Time; 5 hr; 37 °C incubation
4. Controls; 23 nL; doxorubicin 7 pM to 100 uM & staurosporine 1.4 pM to 20 uM
5. Time; 16 hr; 37 °C incubation
6. Reagent; 5 uL; Caspase-Glo 3/7 reagent
7. Time; 1 hr; Room Temperature
8. Detection; Luminescence; Viewlux plate reader
Keywords: caspase 3/7, apoptosis, SH-SY5Y cell line, luminescence, NTPHTS, NTPHTS_NCGC, NIEHS, EPA, DSSTox, MLSMR, MLSCN, NIH Roadmap, qHTS, NCGC
Potency is the fitted concentration of half-maximal effect.

SMILES | caspase-3 activation [%] | Potency
O=C(OCC(COC(=O)c1ccccc1)(COC(=O)c1ccccc1)COC(=O)c1ccccc1)c1ccccc1 | 0.419 | 
Cc1cc(Nc2ccc(O)cc2)ccc1N | 13.5 | 
O=C1OC2(c3cc(Br)c(O)c(Br)c3Oc3c2cc(Br)c(O)c3Br)c2c(Cl)c(Cl)c(Cl)c(Cl)c21 | -0.51 | 
CC(=O)Nc1ccc(C(=O)CCl)cc1 | -10.8 | 
C=CC(=O)OCC(CO)(COC(=O)C=C)COC(=O)C=C |  | 2510 nM (active)
c1ccc2c(c1)-c1cccc3c1c-2cc1ccccc13 | -1.49 | 
O=[N+]([O-])c1cc([N+](=O)[O-])c2ccc(S(=O)(=O)O)cc2c1O | 2.44 | 
O=C=Nc1ccc(Cc2ccc(N=C=O)cc2)cc1 | -1.59 | 
c1ccc2c(c1)ccc1cc3c(ccc4ccccc43)cc12 | -1.49 | 
O=Cc1ccc(Cl)c(Cl)c1 | 0.849 | 
O=C(/C=C/c1ccc(O)c(O)c1)OC1C[C@](O)(C(=O)O)C[C@@H](O)[C@H]1O (stereo not given in full) |  | inactive
Oc1ccc2cc(SSc3ccc4cc(O)ccc4c3)ccc2c1 | -8.41 | 
CNc1ccc(O)cc1 | -9.17 | 
CO[C@H]1/C=C/O[C@@]2(C)Oc3c(C)c(O)c4c(O)c(c5c(c4c3C2=O)NC2(CCN(CC(C)C)CC2)N=5)=NC(=O)/C(C)=C\C=C\[C@H](C)[C@H](O)[C@@H](C)[C@@H](O)[C@@H](C)[C@H](OC(C)=O)[C@@H]1C | 2.1 | 
C/C=C1\C(=O)C[C@H]2[C@@H]3CCC4=CC(=O)CC[C@]4(C)[C@H]3CC[C@]12C | 3.56 | 
Cc1ccc(S(=O)(=O)Oc2ccc(N=Nc3ccc(-c4ccc(N=Nc5c(O)ccc6cc(S(=O)(=O)O)cc(S(=O)(=O)O)c56)c(C)c4)cc3C)cc2)cc1 | -2.09 | 
Cc1cccc(O)c1C | -2 | 
C=C(C)c1ccccc1 | 3.45 | 
ClC1=C(Cl)C(Cl)(Cl)C(Cl)=C1Cl | 1.78 | 
Nc1ccc2cc3ccccc3cc2c1 | -1.6 | 
CN1[C@H]2CC(OC(=O)[C@H](CO)c3ccccc3)C[C@H]1[C@H]1O[C@H]12 (stereo not given in full) |  | inactive
CCCCCC/C(C=O)=C\c1ccccc1 | -0.0375 | 
CCC(C)Nc1ccc(NC(C)CC)cc1 (stereo not given) | -11.1 | 
CC/C(=C(\c1ccccc1)c1ccc(OCCN(C)C)cc1)c1ccc(O)cc1 | 7.36 | 
CN(C)c1ccc(C2(c3ccc(N(C)C)cc3)OC(=O)c3cc(N(C)C)ccc32)cc1 | 0.594 | 
